Rows were chosen to be rich in hits. Some 19% of all compounds tested hit in one or more screens of this group.
DT40 TDP1 CPT: qHTS for Inhibitors of human tyrosyl-DNA phosphodiesterase 1 (TDP1): qHTS in cells in presence of CPT. chicken DT40 Tdp1-/-;hTDP1 cells + 20 nM CPT, ATP luminescence, 48 h. Potency, µM (highest dose often 46.2 µM), usual class: inhibitors. actives 12% (n = 420,000). AID 686979, 2013; also: nearly all actives have a fitted effect of over 55% in size
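Cell growth measured by CellTiter-Glo luminescence after a minimum 48 h, 37 C compound exposure with 20 nM CPT in Tdp1-knockout DT40 cells stably expressing hTDP1, seeded 400/well; qHTS titration format.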
Chronic BCR inh: qHTS Assay to Find Inhibitors of Chronic Active B-Cell Receptor Signaling; actives 0.05% (n = 340,000); Potency, µM (titrated, usually from 46.1 µM), hits mostly inhibitors; ABC-DLBCL IkBa-CBG/CBR reporter, luminescence ratio, 4 h; active = well fitted inhibition curve with a large enough effect in the signal ratio, with a control signal flat, not every such curve was filed as active; inconclusive = small, poorly fitted or top-dose-only effect, or effect the other way, or a change in a side signal; the % refers to the signal ratio
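Cell line TMD8 (human ABC DLBCL), stably expressing tet-inducible CBG68-IkBa fusion and CBR; IMDM/0.5% FBS; cpd up to 46 uM; dox induction, 4 h, 37C/5% CO2; dual luminescence; green/red ratio; MG132 control.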
IL-1B inflam inh: qHTS for Inhibitors of Inflammasome Signaling: IL-1-beta AlphaLISA Primary Screen; activity change, % at 57.5 µM; THP-1 LPS/ATP IL-1B secretion, AlphaLISA, 16 h; stronger effect = lower value; AID 743279, 2014; actives 4.7% (n = 360,000); in the data active = activity change below about -50%; inconclusive = mostly about -30% to -49%
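THP-1 cells pretreated 1 hr with compounds (up to 57.5 uM final), then stimulated with LPS (250 ng/mL final) plus ATP (1.25 mM final); secreted IL-1B measured by AlphaLISA after 16 hr, decreased signal indicating inhibition.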
SW480 rereplic: A quantitative high throughput screen for small molecules that induce DNA re-replication in SW480 colon adenocarcinoma cells; SW480 DNA re-replication, Hoechst DNA content imaging, 48 h; Potency, µM (doses to about 46.1 µM), most hits filed as activators; actives 1.8% (n = 340,000); AID 624297, 2012; also: nearly all actives have a fitted effect of over 55% in size
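250 cells/well; 23 nL cpd via pin tool; 48 hr, 37 C, 5% CO2; Hoechst 40 min; imager read of total nuclear intensity, ex 405/em 500-530 nm.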
MCF10A rereplic: A quantitative high throughput screen for small molecules that induce DNA re-replication in MCF 10a normal breast cells | MCF 10A DNA re-replication, Hoechst nuclear intensity, 48 h | Potency, µM (series often up to 46.1 µM), hits mostly activators | actives 2.9% (n = 350,000) | AID 624296, 2012; also: nearly all actives have a fitted effect of over 50% in size
DT40 TDP1 no CPT: qHTS for Inhibitors of human tyrosyl-DNA phosphodiesterase 1 (TDP1): qHTS in cells in absence of CPT. AID 686978, 2013. DT40 Tdp1-/- hTDP1 cells, no CPT, ATP luminescence, 48 h. actives 15% (n = 420,000). Potency, µM (doses to about 46.2 µM), usual class: inhibitors; also: nearly all actives have a fitted effect of over 55% in size
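Stably hTDP1-transfected Tdp1-null chicken DT40 cells were treated with library compounds minus camptothecin and grown for at least 48 hr at 37 °C, after which cellular ATP was quantified by luminescence.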
A number is an active result; i = inactive; ? = inconclusive; nt = no result given; [ ] = remark or other dose. Unless noted, calls follow the shape of the dose curve; as a rule, active = well fitted curve in the direction sought with a large enough effect; inconclusive = small, poorly fitted or top-dose-only effect, or another doubt; inactive = no such curve, though single readings can be large; an effect the other way counts as inactive or inconclusive.

SMILES | DT40 TDP1 CPT | Chronic BCR inh | IL-1B inflam inh | SW480 rereplic | MCF10A rereplic | DT40 TDP1 no CPT
CC(=O)c1cccc(OC(=O)c2cc(S(=O)(=O)N3CCOCC3)ccc2N2CCCC2)c1 | ? | ? | i | i | i | ?
CC1Cc2cc(S(=O)(=O)N3CCC(C(=O)NCc4ccco4)CC3)ccc2N1C(=O)C1CCC1 (stereo not drawn) | ? | i | i | i | ? | 23µM
Cc1ccc(S(=O)(=O)N2CCN(C(=O)c3cc(S(=O)(=O)N(C)C)ccc3N3CCCC3)CC2)c(C)c1 | ? | i | i | ? | i | 16.4µM
COCOCCn1cc(CN2CCS(=O)(=O)N(Cc3ccc(-c4ccc(OC)cc4)cc3)C(C(C)C)C2=O)nn1 (stereo not drawn) | 15µM | nt | i | nt | nt | 16µM
CCOc1cc(Cl)c(NC(=O)CC)cc1OCC | i | i | i | 18µM | i | i
Cc1ccc(OCCC(=O)NNC(=O)c2nn(C)c(=O)c3ccccc23)cc1 | ? | i | i | i | i | i
Cn1nc(CC(=O)Nc2cccc3ncccc23)c2ccccc2c1=O | 13µM | i | i | i | ? | 21µM
CCC1=NN2C(=N)/C(=C\c3ccc(OCCOc4ccccc4OC)cc3)C(=O)N=C2S1 | i | i | i | i | i | i
CCOC(=O)Cc1csc(NC(=O)Cn2c(=O)oc3ccccc32)n1 | i | i | -84 | i | i | i
COCOCCn1cc(CN2CCS(=O)(=O)N(Cc3ccc(-c4ccc(C)cc4)cc3)C(C(C)C)C2=O)nn1 (stereo not drawn) | ? | nt | i | nt | nt | ?
O=C(Oc1ccccc1)c1cccc(C(=O)Oc2ccccc2)c1 | i | nt | nt | nt | nt | i
Nn1c(SCC(=O)Nc2cccc(Br)c2)nnc1C1CC1 | i | i | i | i | i | i
COc1cccc(NC(=S)NCCC(c2ccccc2)c2ccccc2)c1 | 21µM | i | i | i | ? | 13µM
Cc1cc2oc(=O)c(CC(=O)NCCCO)c(C)c2c2occ(C(C)(C)C)c12 | ? | i | i | i | i | i
CC12CCC(=O)C=C1CCC1C2C(=O)CC2(C)C1CCC2(O)C(=O)CO (stereo not drawn) | i | ? | i | i | i | i
NC(=O)COC(=O)c1ccccc1Nc1ccc(SC(F)F)cc1 | i | i | i | i | 23µM | ?
CCOc1ccc(S(=O)(=O)c2cn(Cc3ccccc3C)c3ccc(OC)cc3c2=O)cc1 | 15µM | nt | nt | nt | nt | 12µM
Cn1c(CN2CCN(C(=O)c3ccccc3Cl)CC2)nc2cc([N+](=O)[O-])ccc21 | i | i | i | i | i | i
CC(=O)N1CCc2cc(Br)cc(S(=O)(=O)NCCc3cccc(C)c3)c21 | ? | i | nt | nt | nt | ?
COCCCNC1=C(C#N)C(=O)NC(c2cccs2)S1 (stereo not drawn) | i | nt | i | nt | nt | i
O=c1nc(Nc2ccccc2)oc2ccccc12 | i | ? | i | i | i | i
CC(=O)N1CCN(S(=O)(=O)c2ccc3c(c2)CCC(=O)N3)CC1 | i | i | i | i | i | i
O=C(C1=NNCC1c1ccccc1)C1OC1c1ccccc1 (stereo not drawn) | i | ? | -89 | i | ? | ?
COc1cccc(C2(C)NC(=O)N(CC(=O)Nc3ccc(N4CCOCC4)cc3)C2=O)c1 (stereo not drawn) | i | i | i | i | i | i
Cc1ccnc(N2CCC(C(=O)Nc3ccc4c(c3)OCO4)CC2)n1 | i | i | i | i | i | i
SMILES | DT40 TDP1 CPT | Chronic BCR inh | IL-1B inflam inh | SW480 rereplic | MCF10A rereplic | DT40 TDP1 no CPT
CCNC(=S)NNC(=O)c1cc(-c2cccc(OC)c2)nc2ccccc12 | ? | ? | i | i | i | 16.4µM
Cc1nc(N2CCOCC2)c2c(C)c(C(=O)Nc3ccccc3C(F)(F)F)sc2n1 | i | ? | ? | i | i | ?
Oc1ccc(Oc2ccc3c(C(F)(F)F)cc(C(F)(F)F)nc3n2)cc1 | 15µM | i | i | ? | ? | 18µM
COc1ccc(OC)c(NC(=O)CSc2nc3c(c(=O)n(C)c(=O)n3C)n2C)c1 | i | i | i | i | i | i
CCCCc1c(C)nn(-c2nnc3c4ccccc4n(C)c3n2)c1C | 23µM | i | i | i | i | 23µM
CCOC(=O)c1ccc(NC(=O)NCCc2cnc[nH]2)cc1 | i | i | i | ? | i | i
CC(C)Oc1ccc(CNS(=O)(=O)c2csc(C(N)=O)c2)cc1 | 16µM | i | i | ? | ? | 21µM
c1ccc(CSc2nc3ncccn3n2)cc1 | i | ? | i | i | i | i
CCOc1ccc(C(=O)NCC(c2ccc3c(c2)OCO3)N2CCN(C)CC2)cc1 (stereo not drawn) | i | nt | nt | nt | nt | i
Cc1ccc(-n2nc(C)c3c(-c4cccs4)c(C#N)c(N)nc32)cc1 | ? | i | i | ? | 8.2µM | 23µM
Clc1cccc(-c2nnc(SCc3nc4ccccc4[nH]3)n2Cc2ccco2)c1 | ? | ? | i | i | ? | ?
CC1CCN(CC2C(=O)O[C@@H]3C[C@@]4(C)CCC[C@H](C)C4=C[C@H]23)CC(C)(C)C1 (stereo partly drawn) | ? | ? | nt | ? | ? | 18µM
COc1ccccc1NC(=O)c1ccc(COc2ccccc2OC)o1 | i | i | i | i | i | i
CCOC(=O)CSc1nc(-c2ccc(F)cc2)cc(C(F)(F)F)c1C#N | i | nt | nt | nt | nt | i
O=C1N[C@@H](c2ccccc2)COC(=O)[C@@H](Cc2ccc(F)cc2)CC/C=C/C[C@@H]1CC(=O)N(CCO)Cc1ccccc1 | 13µM | i | ? | i | i | 18µM
CCc1ccc(C(C)(O)C(CN2CCOCC2)c2ccccc2)cc1 (stereo not drawn) | 20.6µM | i | i | i | i | 20.6µM
CCC(=O)N1CCc2cc(Br)cc(S(=O)(=O)N3CCCC(C(=O)Nc4ccc(OC)c(Cl)c4)C3)c21 (stereo not drawn) | i | nt | nt | nt | nt | ?
CC(C)CCOc1ccc(C(=O)O)cc1 | i | i | i | i | i | i
CC(C)(C)OC(=O)N(Cc1ccccc1)Cc1ccccc1OCc1cccc(NC(=O)C2CC2)c1 | ? | nt | i | ? | 14.6µM | ?
CCOC(=O)c1c(Nc2ccc(C)c(C)c2)nnc(-c2ccccc2)c1-c1ccccc1 | ? | nt | nt | nt | nt | 16.4µM
Cc1ccc(S(=O)(=O)N2CCN(C(=O)CCCOc3ccc(Cl)cc3C)CC2)cc1 | ? | i | -62.1 | i | i | ?

Compound activity (PubChem BioAssay)
